Ten compounds from PubChem BioAssay (Tox21) can be followed below.

Results filed as inconclusive are left out. Calls of active or inactive are those of the source. Calls come from the whole dose curve; as a rule, active = well fitted curve in the direction sought with a large enough effect in the repeat runs; inconclusive = weak or mixed curves; inactive = no such curve, though single readings can be large; an effect the other way counts as inactive or inconclusive.
% is set by controls: 0 for no effect and ±100 for the full control effect.

Nuclear receptor subfamily 1 group I member 2 (Rattus norvegicus), sequence (Q9R1A7 whole entry, looked up): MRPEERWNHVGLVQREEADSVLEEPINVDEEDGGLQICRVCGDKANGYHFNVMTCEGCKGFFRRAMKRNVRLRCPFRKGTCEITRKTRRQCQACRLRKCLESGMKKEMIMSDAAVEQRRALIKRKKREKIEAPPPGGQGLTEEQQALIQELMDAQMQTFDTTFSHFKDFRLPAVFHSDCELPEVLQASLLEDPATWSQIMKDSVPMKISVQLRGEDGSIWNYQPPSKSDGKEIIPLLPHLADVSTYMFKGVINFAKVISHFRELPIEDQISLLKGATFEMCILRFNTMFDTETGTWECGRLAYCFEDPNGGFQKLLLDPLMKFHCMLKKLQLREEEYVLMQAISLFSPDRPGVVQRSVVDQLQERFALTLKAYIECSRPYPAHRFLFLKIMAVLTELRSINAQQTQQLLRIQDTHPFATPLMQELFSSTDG

One assay addresses Nuclear receptor subfamily 1 group I member 2 (Rattus norvegicus) (UniProt Q9R1A7). The assay can be described thus: Rat pregnane X receptor (rPXR) activation by small molecules, qHTS assay (AID 1346983). Note: nearly all actives have a fitted effect of over 20% in size. Note: potency is the fitted concentration of half-maximal effect. Particulars: rPXR luciferase reporter cells, One-Glo luminescence, 24 h; max activation: hits give high values. The essentials:
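Cell-based rPXR luciferase reporter assay, 2,000 cells per well, rested 5hr at 37 C before compound addition in DMSO, then 24 hr at 37 C. One-Glo reagent was added and luminescence read after 30 min at room temperature.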
In general terms: Quantitative high-throughput screening tests each substance at several concentrations.
With `COc1cc2nc(N3CCN(C(=O)C4CCCO4)CC3)nc(N)c2cc1OC` (stereo unspecified), the max activation is 0.468% (inactive).

As for `COC(=O)N/N=C/c1c[n+]([O-])c2ccccc2[n+]1[O-]`, the max activation was -1.2% (inactive).

Consider `CC(=O)Nc1ccc(OCCOCCOc2ccc(NC(C)=O)cc2)cc1`, for which the max activation is -0.187% (inactive).

`CC(O)CCCCn1c(=O)c2c(ncn2C)n(C)c1=O` (stereo unspecified): the max activation was -1.02% (inactive).

Take `O=S(=O)(O)c1cc(I)c(O)c2ncccc12`: the max activation is -0.763% (inactive).

For `COc1ccc2cc(CCC(C)=O)ccc2c1`, the Potency was 8.91 µM (active).

In the case of `NS(=O)(=O)c1cc2c(cc1C(F)(F)F)NCNS2(=O)=O`, the max activation was -2.82% (inactive).

Take `CC[C@@]1(c2ccccc2)NC(=O)N(C)C1=O`: the max activation is -0.191% (inactive).

Turning to `CN(C)CCC[C@@]1(c2ccc(F)cc2)OCc2cc(C#N)ccc21`, the max activation is -1.39% (inactive).

`CCOC(=O)[C@H](CCc1ccccc1)N[C@H]1CS[C@H](c2cccs2)CN(CC(=O)O)C1=O`: the max activation was -2.69% (inactive).

The next assay deals with Nuclear receptor subfamily 1 group I member 2 (Homo sapiens) (UniProt O75469). The assay can be described thus: CYP3A4 induction through human pregnane X receptor (PXR) by small molecules, qHTS assay (AID 1346984). Note: nearly all actives have a fitted effect of over 40% in size. Particulars: DPX-2 HepG2 PXR, CYP3A4-luciferin luminescence, 24 h; series mostly up to 46.1 µM; activation: at the top concentration. In a few lines:
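Quantitative HTS in DPX-2 cells, i.e. HepG2 transfected with PXR response element and CYP3A4-promoter luciferase. Compounds in DMSO incubated 24hr at 37C; then P450-Glo CYP3A4 substrate, 3uM final, 3hr; One-Glo luminescence.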
Turning to `COC(=O)N/N=C/c1c[n+]([O-])c2ccccc2[n+]1[O-]`, the “activation” value was -7.95% (inactive).

For `CC(=O)Nc1ccc(OCCOCCOc2ccc(NC(C)=O)cc2)cc1`, the “activation” value was -6.74% (inactive).

In the case of `CC(O)CCCCn1c(=O)c2c(ncn2C)n(C)c1=O` (stereo unspecified), the “activation” value was -1.38% (inactive).

For `O=S(=O)(O)c1cc(I)c(O)c2ncccc12`, the “activation” value was -9.71% (inactive).

Take `COc1ccc2cc(CCC(C)=O)ccc2c1`: the “activation” value was 2.26% [at 20.6 µM] (inactive).

In the case of `NS(=O)(=O)c1cc2c(cc1C(F)(F)F)NCNS2(=O)=O`, the “activation” value was -2.92% [at 20.6 µM] (inactive).

As to `CC[C@@]1(c2ccccc2)NC(=O)N(C)C1=O`, the “activation” value was -10.2% (inactive).

`CN(C)CCC[C@@]1(c2ccc(F)cc2)OCc2cc(C#N)ccc21`: the “activation” value is 20.2% (inactive).

A further assay has the same target. Briefly: Human pregnane X receptor (PXR) activation by small molecules, qHTS assay (AID 1346985). Note: nearly all actives have a fitted effect of over 40% in size. Particulars: DPX-2 HepG2 CYP3A4-luciferase, 24 h; series mostly up to 38.3 µM; activation: at the top concentration. In a few lines:
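DPX-2 cells (HepG2 co-transfected with a PXR response element and a CYP3A4-promoter luciferase construct) were seeded at 2,000 per well, rested 5 hr at 37C, then exposed to DMSO-dissolved compounds for 24 hr. Activation was read as luciferase luminescence.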
For `COc1cc2nc(N3CCN(C(=O)C4CCCO4)CC3)nc(N)c2cc1OC` (stereo unspecified), the “activation” value was 19.2% (inactive).

Take `COC(=O)N/N=C/c1c[n+]([O-])c2ccccc2[n+]1[O-]`: the “activation” value was 6.17% (inactive).

As to `CC(=O)Nc1ccc(OCCOCCOc2ccc(NC(C)=O)cc2)cc1`, the “activation” value was -3.09% (inactive).

Turning to `CC(O)CCCCn1c(=O)c2c(ncn2C)n(C)c1=O` (stereo unspecified), the “activation” value is 1.64% (inactive).

Consider `O=S(=O)(O)c1cc(I)c(O)c2ncccc12`, for which the “activation” value was -6.58% (inactive).

Take `NS(=O)(=O)c1cc2c(cc1C(F)(F)F)NCNS2(=O)=O`: the “activation” value was -1.92% [at 17.1 µM] (inactive).

For `CC[C@@]1(c2ccccc2)NC(=O)N(C)C1=O`, the “activation” value is 5.39% (inactive).

Regarding `CN(C)CCC[C@@]1(c2ccc(F)cc2)OCc2cc(C#N)ccc21`, the “activation” value was 1.19% (inactive).
